Some test systems named below: DU-145 prostate; MALME-3M melanoma; MDA-MB-231 breast; RXF 393 renal; SF-268 CNS; SF-539 CNS; UACC-257 melanoma; M14 melanoma; SF-295 CNS; K-562 leukemia.
Holding throughout (experiment): NCI-60 one-dose screen, 48 h (100 = growth as untreated, 0 = no growth, -100 = all killed)
What all share (conditions): 10 µM unless noted

The structures appear in SMILES notation. About 83,000 compounds went through this panel and 20% of them were active in at least one assay; those are over-represented in the sample as a whole.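 For each line, cells grew in 96-well plates with the test compound present at a single concentration for 48 hours.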 A number with no mark means an inactive call. Active and inactive are the calls of the source. The calls were made as follows: active = growth percent below 10; inactive = the rest.

Regarding `O=C1C=CC(=O)N1c1ccc2c(c1)Cc1cc(F)ccc1-2`, the growth with DU-145 prostate was 112%; with MALME-3M melanoma it was 94.4%; in the test on MDA-MB-231 breast it was 92.3%; with RXF 393 renal it was 92.2%; in the test with SF-268 CNS it was 99.7%; in the test with SF-539 CNS, 101%. For the same compound, the growth in the test on UACC-257 melanoma was 64.7%; in the test with M14 melanoma, 107%.

As to `O=C(CCCCC(=O)N/N=C\c1ccccc1O)N/N=C\c1ccccc1O`, the growth in the test on DU-145 prostate was 45.1%; in the test with MALME-3M melanoma, 32.6%; with MDA-MB-231 breast it was 50%; with RXF 393 renal, 43.4%; in the test with SF-268 CNS it was 40%; in the test on SF-295 CNS, 37.9%. Further, the values for the growth in the test with SF-539 CNS, in the test on UACC-257 melanoma and in the test with M14 melanoma were 19%, 26% and 20.9%, respectively.

As for `Cc1cc2c3ccccc3ccc2[n+]2ccccc12`, the growth in the test on DU-145 prostate was 86.9%; with MALME-3M melanoma, -5.59% (active); in the test on MDA-MB-231 breast, 81.6%; with SF-268 CNS, -24.6% (active); in the test with SF-295 CNS, 22.6%; with SF-539 CNS, 42.5%. For the same compound, in the test on M14 melanoma, the growth is 68.2%.

As to `NC(N)=N/N=C(/c1ccccc1)c1ccc(F)cc1`, the growth in the test on DU-145 prostate is -19.7% (active); in the test on MALME-3M melanoma, 36.5%; in the test on MDA-MB-231 breast, -18.9% (active); with SF-268 CNS, 14.2%; in the test with SF-295 CNS, 3.89% (active); in the test on SF-539 CNS, -33.5% (active). Besides, the growth in the test with M14 melanoma is -3.19% (active).

In the case of `Oc1ccc(N=Cc2ccccc2O)cc1`, the growth is 103% in the test on DU-145 prostate; 73.6% with MALME-3M melanoma; 99.7% in the test on MDA-MB-231 breast; 93.4% in the test on SF-268 CNS; 107% in the test with SF-295 CNS; 79.9% in the test with SF-539 CNS. Also, in the test with M14 melanoma, the growth is 94.2%.

Turning to `COC(=O)c1ccc(Cn2cnc3c(N)ncnc32)cc1`, the growth was 89.4% in the test on K-562 leukemia; 87.7% with MDA-MB-231 breast; 102% in the test with RXF 393 renal; 114% in the test with SF-268 CNS; 109% in the test on SF-295 CNS; 92.1% with SF-539 CNS. The growth with UACC-257 melanoma is 116%; in the test on M14 melanoma, 110%.

Regarding `Cc1cc(N2CCOCC2)nc(N[C@@H]2CCC[C@H](Nc3ccnc4cc(Cl)ccc34)C2)n1`, the growth in the test with DU-145 prostate was 26.2%; in the test with MALME-3M melanoma, -75.3% (active); with MDA-MB-231 breast it was -53.7% (active); in the test on RXF 393 renal it was -57.6% (active); in the test with SF-268 CNS, 19.1%; with SF-295 CNS it was -66.2% (active). The growth with SF-539 CNS was -79.7% (active); in the test on UACC-257 melanoma, -86.4% (active); with M14 melanoma, -86.7% (active).

In the case of `Clc1ccc2nc3nc4ccc[nH]c4cc3c2c1`, the growth with DU-145 prostate was 100%; in the test with MALME-3M melanoma, 87.2%; in the test with MDA-MB-231 breast, 99.6%; in the test with RXF 393 renal, 116%; in the test with SF-268 CNS, 97.9%; in the test on SF-295 CNS it was 101%. Besides, the growth in the test with SF-539 CNS was 83.7%; in the test on UACC-257 melanoma, 85.8%; in the test with M14 melanoma, 106%.

Consider `CN(C)C(=S)N=Nc1c(O)[nH]c2ccccc12`, for which the growth is 31.6% with DU-145 prostate; 30.8% in the test on MALME-3M melanoma; 49.1% in the test on MDA-MB-231 breast; 14.6% with SF-268 CNS; 17.5% with SF-295 CNS; 9.37% (active) with SF-539 CNS. In the test on M14 melanoma, the growth was -6.4% (active).

Take `COc1cc(-c2nn(-c3ccc(C)cc3)cc2C(=O)O)ccc1O`: the growth in the test with DU-145 prostate was 109%; with MALME-3M melanoma it was 90%; in the test on MDA-MB-231 breast, 91.7%; in the test with RXF 393 renal, 125%; in the test on SF-268 CNS, 90.4%; in the test with SF-295 CNS it was 97.9%. The growth is 101% in the test on SF-539 CNS, 105% in the test with UACC-257 melanoma and 96.8% with M14 melanoma.

As for `COc1ccc2c(c1)C(=O)/C(=C/c1ccccn1)CC2`, the growth with DU-145 prostate was 26.1%; in the test on MALME-3M melanoma it was 72.7%; in the test with MDA-MB-231 breast, 69.4%; with RXF 393 renal, 83%; in the test with SF-268 CNS it was 90.8%; in the test on SF-295 CNS it was 78.2%. Further, the growth was 72% with SF-539 CNS, 81% with UACC-257 melanoma and 85.4% with M14 melanoma.

In the case of `CC/C=C\C[C@H]1C/C=C2/C(=O)C=C[C@H]2C/C=C\CCCC(=O)O1`, the growth in the test on DU-145 prostate was 15%; in the test with MALME-3M melanoma, 75.1%; with MDA-MB-231 breast, 40.5%; with RXF 393 renal, 36.6%; with SF-268 CNS, 39.9%; in the test with SF-295 CNS, 23.3%. The growth with SF-539 CNS was 14.7%; in the test with UACC-257 melanoma, 47.1%; in the test with M14 melanoma, 19.1%.

Consider `CCCCn1cnc2c(Sc3c([N+](=O)[O-])ncn3C)nc(N)nc21`, for which the growth is 99.6% with DU-145 prostate; 93.9% in the test with MALME-3M melanoma; 97.9% with MDA-MB-231 breast; 102% with RXF 393 renal; 102% in the test with SF-268 CNS; 105% with SF-539 CNS. For the same compound, the growth in the test with UACC-257 melanoma was 84.1%; with M14 melanoma, 102%.

Turning to `CCC#CC[C@H](O)C/C=C1/C(=O)C=C[C@@H]1C/C=C\CCCC(=O)OC`, the growth was 23% in the test with DU-145 prostate; 23.4% in the test with MALME-3M melanoma; 12.7% with MDA-MB-231 breast; -74.1% (active) with RXF 393 renal; 23.8% with SF-268 CNS; -25.6% (active) with SF-295 CNS. Moreover, the growth in the test on SF-539 CNS is -5.91% (active); in the test on UACC-257 melanoma it was -6.54% (active); with M14 melanoma, 5.13% (active).

Take `N#Cc1nnn(-c2ccc(S(N)(=O)=O)cc2)c1NCC(=O)c1ccccc1`: the growth with DU-145 prostate was 106%; in the test with MALME-3M melanoma, 96.4%; in the test with MDA-MB-231 breast, 95.1%; in the test on RXF 393 renal it was 113%; with SF-268 CNS, 93.6%; in the test with SF-295 CNS it was 100%. Also, the values for the growth with SF-539 CNS, with UACC-257 melanoma and with M14 melanoma were 116%, 88.4% and 97.5%, respectively.

The values above are taken from PubChem BioAssay (NCI).
